Results: PubChem BioAssay AID1671192 (National Center for Advancing Translational Sciences (NCATS), 2021)
Records with an inconclusive call do not appear. Calls of active or inactive are those of the source. Calls follow the shape of the dose curve; as a rule, active = well fitted curve in the direction sought with a large enough effect; inconclusive = small, poorly fitted or top-dose-only effect, or another doubt; inactive = no such curve, though single readings can be large or run the other way.

Target: Polyunsaturated fatty acid lipoxygenase ALOX15 (Homo sapiens) (UniProt P16050)
Sequence (P16050 whole entry, looked up): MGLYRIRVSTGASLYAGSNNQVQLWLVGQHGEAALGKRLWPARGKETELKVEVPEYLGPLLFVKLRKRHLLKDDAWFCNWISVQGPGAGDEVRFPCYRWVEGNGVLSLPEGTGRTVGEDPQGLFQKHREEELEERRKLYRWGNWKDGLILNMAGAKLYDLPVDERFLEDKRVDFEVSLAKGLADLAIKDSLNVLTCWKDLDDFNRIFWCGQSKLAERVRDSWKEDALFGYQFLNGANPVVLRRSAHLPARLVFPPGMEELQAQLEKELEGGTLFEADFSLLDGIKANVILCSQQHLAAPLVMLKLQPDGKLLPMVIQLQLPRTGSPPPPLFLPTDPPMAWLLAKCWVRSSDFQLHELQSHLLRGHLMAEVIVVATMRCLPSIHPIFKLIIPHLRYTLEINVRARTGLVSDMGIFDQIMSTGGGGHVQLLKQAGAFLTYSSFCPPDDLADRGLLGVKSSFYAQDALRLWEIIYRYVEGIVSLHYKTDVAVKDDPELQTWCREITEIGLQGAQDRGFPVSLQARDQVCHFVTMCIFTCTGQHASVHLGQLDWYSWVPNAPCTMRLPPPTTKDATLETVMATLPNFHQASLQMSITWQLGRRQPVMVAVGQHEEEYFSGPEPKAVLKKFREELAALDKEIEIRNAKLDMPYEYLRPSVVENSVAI
Experiment: Counterscreen qHTS for inhibitors of human arachidonate 12S-lipoxygenase (ALOX12): ALOX15 Assay
Details: purified ALOX15 enzyme activity; series mostly up to 110 µM
Outline: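 Purified human ALOX15 (15hLO-1) at 40 nM in 25 mM HEPES, 0.01% Triton X-100, pH 7.5, preincubated with compound 15 min at RT. Then 50 uM arachidonic acid for 30 min; hydroperoxide detected by Fe-xylenol orange as the 573/405 nm absorbance ratio.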

SMILES	outcome
CN1CC(=O)N(C2CCNCC2)Cc2c(NCCOc3ccccc3)ncnc21	inactive
CC(C)[S+](=O)([O-])N1CCN(c2ccc(C=O)cc2)C(=O)C1	inactive
CN(C)C(=O)N1CCCC(c2nnc3n2CCNC3)C1 (configuration not stated)	inactive
O=C(Nc1ccc(Cl)cc1Cl)c1c[nH]c2cccnc12	inactive
C[S+](=O)([O-])N1CCC(c2nnc3n2CCNC3)CC1	inactive
O=C1NCc2ccccc2CC12CCN(CCCc1ccccc1)CC2	inactive
CN1CC(=O)N(C2CCCNCC2)Cc2c1ncnc2N1CCN(Cc2ccccc2)CC1 (configuration not stated)	inactive
CSc1ccc(-c2ccccc2C=O)cc1	inactive
Cn1nc(C2CCCN2)c2c(C(=O)NCc3ccncc3)cc(C3CC3)nc21 (configuration not stated)	inactive
CN1CC(=O)N(C2CCNCC2)Cc2c1ncnc2N1CCC(O)CC1	inactive
Cc1ccc(-c2ccc(C=O)cc2)cc1Cl	inactive
NCCCC(=O)N1CCC2(CC1)CN(C(=O)Cc1ccc(Cl)cc1)CCO2	inactive
COc1ccccc1C(=O)N1CCc2nc(C3CC3)nc(-c3ccc(Cl)cc3)c2C1	inactive
CN1CC(=O)N(C2CCCNCC2)Cc2c1ncnc2N1CCC(C#N)CC1 (configuration not stated)	inactive
Cc1ccccc1N(C)C1CN(C(=O)OC(C)(C)C)C1	inactive
C[C@H](C(=O)N1Cc2ccccc2CC2(CCN(Cc3ccncc3)C2)C1)c1ccccc1 (some centres not stated)	inactive
O=Cc1ccc(-c2cncc(C(=O)O)c2)cc1	inactive
O=C1NCc2ccccc2CC12CCN(Cc1ccc3ccccc3c1)C2 (configuration not stated)	inactive
O=C1NCc2ccccc2CC12CCN(Cc1cnc3ccccc3c1)CC2	inactive

SMILES	outcome
COc1cccc(N2C(=O)NC(=NC3CCCCC3)C23CCN(C(=O)c2ccccc2OC)C3)c1 (configuration not stated)	inactive
O=C(N1CCOCC1)N1CCC(c2nnc3n2CCNC3)CC1	inactive
COc1ccc(CN2CC3(C2)C(=O)Nc2ccccc23)cc1	inactive
COc1ccc(CC(=O)N2Cc3ccccc3CC23CCCN(C(=O)CCCN)C3)cc1 (configuration not stated)	inactive
O=C(c1ccccc1)N1CCC2(CC1)C(=O)NCN2C(=O)Cc1ccccc1	inactive
CCN1CCCC12Cc1ccccc1CN(C(=O)c1ccccc1)C2 (configuration not stated)	inactive
COc1ccc(CNc2ncnc3c2CN(C2CCNCC2)C(=O)CN3C)cc1OC	inactive
O=Cc1ccccc1-c1cncc(C(=O)O)c1	inactive
O=C1NCc2ccccc2CC12CCN(Cc1cc(O)cc(O)c1)CC2	inactive
O=C(c1ccccc1F)N1CC(Oc2ccc3c(c2)OCO3)C1	inactive
COc1ccc(CCNc2ncnc3c2CN(C2CCCNC2)C(=O)CN3C)cc1 (configuration not stated)	inactive
O=C(O)CCC(=O)N1Cc2ccccc2CC2(CCCN2Cc2cccnc2)C1 (configuration not stated)	inactive
O=C(NCc1ccncc1)c1cc(C2CC2)nc2c1c(C1CCCN1)nn2-c1ccccc1 (configuration not stated)	inactive
O=C(C1CCCC1)N1Cc2ccccc2CC2(CCCN(CC3CCNC3)C2)C1 (configuration not stated)	inactive
O=C(Nc1ccccc1)N1CCC(c2nnc3n2CCNC3)CC1	inactive
O=C(N1CCCCC1)N1CCCC(c2nnc3n2CCNC3)C1 (configuration not stated)	inactive
Cc1ccc(-c2ccccc2C=O)cc1Cl	inactive
Cn1nc(C2CCNC2)c2c(C(=O)NC3CC3)cc(C3CC3)nc21 (configuration not stated)	inactive
